# According to PubChem BioAssay AID1259240 (Keith Lab, Institute of Cancer Science, University of …, 2017):
# The source made the active and inactive calls. Rule as the data show it: active = fold change mostly below about -2 (no sharp cut-off); inactive = mostly above about -1.8.
# Assay: modulation of TERT promoter-driven luciferase – cell-based, luciferase reporter, human, primary screen (AID 1259240)
# Settings: A2780 TERT promoter luciferase reporter, 16 h; at 20 µM, fold versus average of vehicle-only wells
Compound,fold change,outcome
COCCn1cc(/C=C2/C(=O)Nc3ccccc32)c2ccccc21,1.23 (inactive),
Cc1ccc(CNc2nnc(Cc3ccncc3)c3ccccc23)cc1,-1.59 (inactive),
Cn1c(=O)[nH]c(=O)c2c1nc(NCCCO)n2Cc1ccccc1Cl,-1.16 (inactive),
c1ccc(Nc2c(-c3ccc(N4CCOCC4)cc3)nc3cnccn23)cc1,1.08 (inactive),
CC(=O)Oc1ccc(/C=c2\sc3nc(-c4ccco4)nn3c2=O)cc1,-1.31 (inactive),
CCOc1ccc(-n2c(O)cnc2Nc2nc(C)cc(C)n2)cc1,-1.65 (inactive),
Cc1cc(C)cc(NC(=O)CC(C)CC2=NS(=O)(=O)c3ccccc3N2)c1 (centres undefined),-1.03 (inactive),
O=C(Cn1c(=O)oc2cc(S(=O)(=O)N3CCc4ccccc43)ccc21)NC1CCCC1,-1.1 (inactive),
CCOC(=O)Cc1nnc2c(Nc3ccccc3Cl)nc3nonc3n12,-1.8 (inactive),
Cc1cc(=O)oc2c1c(C)nn2-c1ccc(C(=O)O)cc1,-2.62 (active),
COc1ccccc1-c1nc(-c2ccccn2)no1,-2.84 (active),
O=C(CSc1ncnc2ccccc12)N1CCc2ccccc21,1.26 (inactive),
COc1cc(-c2nc3cnccn3c2NC2CCCCC2)ccc1O,,inactive
Cc1cc(/C=C2/SC(=S)N(CC(=O)O)C2=O)c(C)n1-c1ccncc1,-3.58 (active),
O=c1/c(=C/c2ccco2)sc2nc(-c3ccccc3Br)nn12,1.48 (inactive),
COc1ccc(-c2nnc3c4ccccc4c(C)nn23)cc1S(=O)(=O)NC(C)C,-1.07 (inactive),
COc1ccc(OC(C)c2nc(-c3ccc(C)cc3)no2)cc1 (centres undefined),-1.29 (inactive),
CC1=C(C(N)=O)C(c2ccc(Br)cc2)n2nc(CCCO)nc2N1 (centres undefined),,inactive
Cc1ccc(Cn2ccc(NC(=O)c3noc(C(C)C)c3[N+](=O)[O-])n2)cc1,-2.42 (active),
Cn1c(C(=O)NCCN2CCOCC2)cc2c(=O)[nH]c3ccccc3c21,1.17 (inactive),

Compound,fold change,outcome
CCc1ccc2nc(NC3=NCN(CCN4CCOCC4)CN3)nc(C)c2c1,-1.26 (inactive),
Cc1cc2c(c(=O)[nH]1)C(=O)O/C2=C\c1cc([N+](=O)[O-])ccc1O,-1.57 (inactive),
O=C(CC(=O)Nc1ccc(F)cc1F)Nc1ccc2nc3n(c(=O)c2c1)CCCCC3,-1.32 (inactive),
CCOC(=O)C1=C(CS(=O)(=O)c2ccc(F)cc2)NC(=O)NC1c1cc(OC)ccc1OC (centres undefined),1.65 (inactive),
Cn1c(SCC(=O)N2CCOCC2)nnc1-c1c[nH]c2ccccc12,,inactive
COc1ccc(-c2nc3s/c(=C\c4cccc(Cl)c4)c(=O)n3n2)cc1OC,-1.08 (inactive),
O=C(NCCc1c[nH]c2ccccc12)C1CCN(c2ccc(N3CCOCC3)nn2)CC1,-1.29 (inactive),
O=C(Cn1c(=O)oc2cc(S(=O)(=O)NC3CCCC3)ccc21)NC1CCCCCCC1,1.01 (inactive),
O=c1[nH]c(CN2CCN(CCO)CC2)nc2ccccc12,,inactive
O=C(Cn1c(=O)n(CC(=O)NC2CCCC2)c(=O)c2ccccc21)Nc1cccc(F)c1,1.16 (inactive),
Cc1ccn2c(NC(=O)C(C)C)c(-c3ccc(F)cc3)nc2c1,-1.4 (inactive),
Fc1ccc(-c2nnc3ccc(N4CCOCC4)nn23)cc1,1.05 (inactive),
O=C(CCSc1nc(-c2ccc3c(c2)OCO3)cc(C(F)(F)F)n1)N1CCCCC1,-1.15 (inactive),
CC1CC(C)CN(C(=O)Cn2c(=O)oc3cc(S(=O)(=O)NC4CCCC4)ccc32)C1 (centres undefined),1.02 (inactive),
Cc1cc(Cl)ccc1OCc1nc(-c2ccc(-n3cccc3)cc2)no1,-1.5 (inactive),
COC(=O)c1ccc(C2Oc3c(OC)cccc3C3CC(c4cccs4)=NN32)cc1 (centres undefined),-1.08 (inactive),
O=C(Nc1ccc(C(F)(F)F)cc1)C1CCCN1S(=O)(=O)c1cccc2nsnc12 (centres undefined),-1.19 (inactive),
COCCN1C(=O)c2oc3ccc(F)cc3c(=O)c2C1c1cccc(O)c1 (centres undefined),-1.86 (inactive),
O=C(C1CCCN1S(=O)(=O)c1cccc2nsnc12)N1CCN(c2ccccn2)CC1 (centres undefined),-1.3 (inactive),
